Test results reported in the supplement of paper PMC12636033.
± gives the standard deviation of the averaged measurements. Whole data set: some 33,000 sequences, median “E-score (rank enrichment, -0.5 to 0.5)” near -0.0075, cut for the highest 2% near 0.23. Only a selection was taken, and the highest values are over-represented in it overall.

Test system: WT Max(13-93) synthetic (M65Nle)
Experiment: PBM 8-mer E-score (E-score (rank enrichment, -0.5 to 0.5)); higher = stronger preferential binding
Description: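 Protein binding microarray (universal PBM chip covering all 10-mers in fixed probe flanks) with chemically synthesized human Max(13-93) bHLH-LZ analogs (not full-length Max) bearing noncanonical residues (hArg, Tha, Aib, Nle at 65) and aromatic Cys staples. Read-out per 8-mer (and its reverse complement): E-score (rank-based enrichment, -0.5 to 0.5) and Z-score of median probe intensity.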

Row | Sequence | PBM 8-mer E-score
1 | AAGCGTTG | -0.0943 ± 0.073
2 | ACATGGGG | 0.273 ± 0.033
3 | AACAGACA | 0.184 ± 0.011
4 | CAAACACA | 0.2434 ± 0.00028
5 | GGTGGCAC | -0.131 ± 0.071
6 | ATATAGTA | 0.228 ± 0.029
7 | AAAACAAT | 0.259 ± 0.0082
8 | GGGGGCTA | -0.0501 ± 0.18
9 | ACTACAAG | -0.03 ± 0.032
10 | CTGTGATA | -0.0471 ± 0.032
11 | CCCGTGTC | 0.0152 ± 0.049
12 | ACGCGCGG | 0.118 ± 0.018
13 | CCAACCGG | -0.267 ± 0.0078
14 | ACAAGCAA | 0.239 ± 0.01
15 | GGCTGGCA | -0.311 ± 0.1
16 | CTATACAG | 0.0775 ± 0.017
17 | CGTAGAAA | 0.2 ± 0.024
18 | TACGGTCA | -0.0681 ± 0.052
19 | ACCATGCA | 0.221 ± 0.0057
20 | ATGTGTAA | 0.236 ± 0.0034
21 | AATGTGGA | 0.0921 ± 0.085
22 | CGTGGTAA | 0.246 ± 0.1
23 | CCAGCCGA | -0.272 ± 0.029
24 | CATGGTCA | 0.291 ± 0.031

Row | Sequence | PBM 8-mer E-score
25 | ACAGCGTG | 0.235 ± 0.013
26 | CGTGTCAA | 0.0498 ± 0.015
27 | CGCAAGCA | 0.1148 ± 0.001
28 | CGCCTTAG | -0.0361 ± 0.042
29 | GCTAAACC | -0.212 ± 0.15
30 | GCTTTTTA | 0.237 ± 0.16
31 | CCGCCTCA | -0.108 ± 0.14
32 | AACCATGA | 0.145 ± 0.028
33 | ATAAAATC | 0.109 ± 0.055
34 | TGTGGTAA | 0.0282 ± 0.15
35 | GTGATGTA | 0.239 ± 0.0057
36 | TGTAAAAA | 0.248 ± 0.099
37 | AAATCACA | 0.163 ± 0.043
38 | CTATGTAA | -0.0284 ± 0.05
39 | TGTTTCAA | 0.241 ± 0.011
40 | AAGTACAA | 0.225 ± 0.15
41 | CCCGGTAA | -0.114 ± 0.034
42 | GATGAATC | -0.0452 ± 0.013
43 | CTATGGTC | -0.0873 ± 0.11
44 | CTGTATTA | 0.138 ± 0.0022
45 | CTAAATTA | 0.0753 ± 0.031
46 | AGAGCACA | -0.0234 ± 0.086
47 | CTACTAAG | -0.104 ± 0.13
48 | CACACGAG | 0.105 ± 0.0042

Row | Sequence | PBM 8-mer E-score
49 | CTAAACAA | 0.0536 ± 0.046
50 | ATTTCCTA | 0.135 ± 0.027
51 | GTACCAAA | 0.104 ± 0.08
52 | CACTTAGG | -0.0583 ± 0.16
53 | ACCATGTG | 0.442 ± 0.0045
54 | AAAGCATA | 0.211 ± 0.026
55 | ACAATCTG | 0.065 ± 0.027
56 | GACATACA | 0.162 ± 0.037
57 | ATATTAGC | 0.124 ± 0.022
58 | ATTGTAGA | 0.302 ± 0.0094
59 | AAATATGT | 0.124 ± 0.078
60 | ATCAGGTG | 0.0403 ± 0.029
61 | CTTAAGTA | 0.0679 ± 0.077
62 | TAAAAACA | 0.25 ± 0.0036
63 | AGTGACCA | -0.0103 ± 0.17
64 | GACCCTGA | -0.121 ± 0.035
65 | AGCATGTC | 0.157 ± 0.0017
66 | ATCGCGGC | -0.136 ± 0.14
67 | AGCAAGCC | -0.152 ± 0.033
68 | CGTATCTA | -0.0295 ± 0.068
69 | CAGATATA | 0.108 ± 0.023
70 | CCAGCAAC | -0.121 ± 0.011
71 | CAGTACAC | 0.0197 ± 0.13
72 | AGGATATC | 0.084 ± 0.03

Row | Sequence | PBM 8-mer E-score
73 | AACACCGG | -0.157 ± 0.029
74 | GGTGGAAA | 0.0407 ± 0.064
75 | CTTCGCTC | -0.143 ± 0.067
76 | CCACGTCC | -0.0561 ± 0.11
77 | ATATAACA | 0.237 ± 0.052
78 | CAAATTAC | 0.177 ± 0.062
79 | CCTAAGCC | -0.125 ± 0.096
80 | ATAACAAG | 0.223 ± 0.0096
81 | CCAAACTA | 0.165 ± 0.012
82 | CGTGGAAC | -0.0332 ± 0.0099
83 | TCAGATCA | -0.0835 ± 0.073
84 | AATATTAG | 0.152 ± 0.15
85 | GATGTATA | 0.117 ± 0.02
86 | CTGCTTTA | 0.169 ± 0.061
87 | CTCAACAC | 0.202 ± 0.084
88 | AAACATGT | 0.315 ± 0.018
89 | CCCTCCTC | -0.0364 ± 0.059
90 | ACTGTCCC | 0.1452 ± 0.001
91 | CAAGCTCA | -0.35 ± 0.017
92 | CAATGGAG | 0.0245 ± 0.12
93 | CTGAAAAA | -0.141 ± 0.0094
94 | AAAATGAT | 0.249 ± 0.13
95 | ACCTTCCC | -0.0595 ± 0.1
